Measurements as given in PubChem BioAssay (NCI).
About 79,000 compounds went through this panel and 15% of them were active in at least one assay; those are over-represented in the sample as a whole. Unmarked numbers belong to inactive results. The source made the active and inactive calls. Cut-off read from the data, not from the text of the source: active = growth inhibition above about 70%; inactive = the rest.

Legend:
[1] = NCI Yeast Anticancer Drug Screen. Data for the rad50 strain (AID 155);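 note: 0% = growth of vehicle-only cultures of the same strain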; settings: S. cerevisiae rad50 strain growth inhibition, hits give high values; at 50.0 µM unless noted
Method in brief: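 Inhibition values express reduced yeast growth in compound-treated cultures relative to vehicle-treated controls.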

[2] = NCI Yeast Anticancer Drug Screen. Data for the mec2-1 strain (AID 157); settings: S. cerevisiae mec2-1 strain, hits give high values; at 50.0 µM unless noted
Method in brief: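 Vehicle-treated cultures served as reference for growth inhibition of compound-exposed mec2-1 yeast.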

[3] = NCI Yeast Anticancer Drug Screen. Data for the sgs1 mgt1 strain (AID 161);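 note: 0% = growth of cultures given vehicle only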; settings: S. cerevisiae sgs1 mgt1 strain, hits give high values; at 50.0 µM unless noted
Method in brief: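 Test agents were incubated with a DNA-repair-mutant yeast strain. Growth was then read and compared against vehicle-treated controls.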

[4] = NCI Yeast Anticancer Drug Screen. Data for the cln2 rad14 strain (AID 165);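 note: 0% = growth equal to vehicle treated cultures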; settings: S. cerevisiae cln2 rad14 strain, hits give high values; at 50.0 µM unless noted
Method in brief: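 Each compound was tested on cln2 rad14 yeast. Inhibition of growth was calculated against vehicle-exposed controls.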

[5] = NCI Yeast Anticancer Drug Screen. Data for the bub3 strain (AID 167); settings: S. cerevisiae bub3 mutant strain, hits give high values; at 50.0 µM unless noted
Method in brief: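 Steps: expose the mutant yeast strain to compound; grow alongside vehicle-treated cultures; measure growth; express inhibition against the vehicle cultures.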

[6] = NCI Yeast Anticancer Drug Screen. Data for the mlh1 rad18 strain (AID 175); settings: S. cerevisiae mlh1 rad18 strain growth inhibition, hits give high values; at 50.0 µM unless noted
Method in brief: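 Vehicle-treated cultures served as the reference for growth inhibition in a yeast strain carrying DNA damage repair alterations exposed to each compound.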

Structure (SMILES)	growth inhibition [1]	growth inhibition [2]	growth inhibition [3]	growth inhibition [4]	growth inhibition [5]	growth inhibition [6]
c1ccc(CCCNc2nnnc3ccccc23)cc1	-9.3%	-36.1%	-10.8%	-19.2%	-57.2%	-4.4%
CC(C)(C)NC(=O)Nc1ccc2ccccc2c1	-7.7%	3.95%	-8.2%	-68.5%	-24.1%	-11.3%
Cc1ccc(-c2c(C)c(-c3ccccc3)c(-c3ccccc3)c(C)c2-c2ccccc2)cc1C	63.3%	77.3% (active)	25.8%	82% (active)	97.5% (active)	65%
O=S=Nc1c(Cl)cc(Cl)cc1Cl	1.1%	-20.1%	1.55%	-18.6%	11.7%	-0.6%
CSc1ccc(NC(=O)c2ccc(Cl)cc2)cc1	-13.7%	-6.05%	-6.45%	-22.7%	5.25%	-3.35%
O=C(NCCCl)Nc1c(Cl)cccc1Cl	-4.6%	14.3%	6%	-18.6%	1.8%	-4.2%
COC(=O)C1=C2C3(O)CC4CC5C3CCC(C)N5C24C2CCCC(OC)C2C1OC(=O)c1ccccc1 (stereo not given)	-2.1%	-27.1%	17.9%	8.9%	0.7%	24.1%
COC(=O)c1cc(NC(=O)Nc2cc(C(F)(F)F)ccc2Cl)cc(C(=O)OC)c1	-24.2%	-32%	-9.65%	-22.9%	-0.55%	-38.2%
Cc1ccc2ccc3ccccc3c2c1	46%	1.45%	9.2%	20.4%	17.9%	26.2%
CC1(C)C2CC(O)C1CCC2=O (stereo not given)	-4.15%	-16.2%	-33.8%	6%	-21%	-35.5%
CCCCCSC(=O)C(N)=O	10.9%	7.45%	6.7%	-25.8%	-7.45%	4%
CCCOCC[N+](C)(C)C	1.65%	-21.9%	8.65%	-34.5%	-8.9%	-8.9%
O=C1CCCc2ccc3c(c21)CC1(Cc2cc4c(cc2C1)CCCC4)C3	-22.6%	9.15%	34%	-13.9%	32.4%	-2.7%
CCc1cc(N(C)C)ccc1N=Nc1ccc([N+](=O)[O-])cc1	43.8%	9.65%	13.5%	-26.1%	9.1%	28.9%
[O-]c1nn(-c2ccccc2)n[n+]1-c1ccccc1	-2.4%	-12.4%	-0.55%	-25%	-10.8%	-10%
CNc1nc(=O)[nH]c(C)c1[N+](=O)[O-]	19.9%	4.45%	-6.9%	-60.8%	-4%	12.6%
CN(C)CCCNC(=O)CCNC(=O)c1cc(NC(=O)c2cc(NC(=O)c3cc(NC(=O)CCCNC(=O)c4cc(NC(=O)c5cc(NC(=O)c6nccn6C)cn5C)cn4C)cn3C)cn2C)cn1C	7.55%	-14.8%	-2%	-1.35%	4%	-25.3%
COc1ccc(/C=C2\C(=O)Nc3ccccc32)cc1OC	-3.4%	5.45%	-9%	-10.4%	-1.95%	-4.4%
NC(=S)N/N=C\c1cccc(O)c1O	2.9%	25.1%	21%	7%	13.4%	12.7%
Cc1ccc(C2=Nc3cc(C)c(Cl)cc3S(=O)(=O)NN2)cc1	-29.1%	-24.9%	-48.8%	-5.2%	-18.5%	-26.8%

Structure (SMILES)	growth inhibition [1]	growth inhibition [2]	growth inhibition [3]	growth inhibition [4]	growth inhibition [5]	growth inhibition [6]
CCCCCC#CC[C@@H](O)[C@@H](O)COCc1ccccc1	17.4%	8.6%	32.2%	29.2%	-20.8%	9.9%
CSc1c(C)n2c3c(cccc13)CCC2	-9.7%	-6.6%	-3.8%	-36.7%	1.35%	3.3%
CSC(=Nc1ccccc1Cl)NC(=O)c1ccc(Br)cc1	-9.65%	20.7%	5.7%	19.3%	7.8%	-8.4%
NC(=S)N/N=C/c1ccc([N+](=O)[O-])s1	9.65%	1.1%	19.9%	25.1%	22%	32.5%
CC(C)c1ccc(/C(C(=O)O)=C(\O)C(=O)O)cc1	-14.4%	-7.25%	-15.4%	29.9%	-31.6%	-7.45%
CC1(C)C2CCC3(C2)CS(=O)(=O)N2OC231 (stereo not given)	6.55%	-35.9%	-31.1%	-20.1%	-26.9%	-9.7%
COc1ccc(C2=Nc3c(nc(OC)[nH]c3=O)NC(c3ccccc3)C2)cc1 (stereo not given)	12.3%	10.2%	-10.5%	7.55%	-8.95%	-21.8%
Cc1cc2c(C(C)C)c(O)c(O)c(C=NC(C)c3ccccc3)c2c(O)c1-c1c(C)cc2c(C(C)C)c(O)c(O)c(C=NC(C)c3ccccc3)c2c1O (stereo not given)	18.2%	7.35%	15.3%	11.9%	30.9%	7.95%
N#CCN1CCCCCC1	-14.8%	-20.5%	-16.6%	4.2%	-13.6%	9.8%
CSC(C1c2ccccc2N(c2ccc(C)cc2)c2[nH]c(=O)n(C)c(=O)c21)S(=O)(=O)c1ccc(C)cc1 (stereo not given)	23.1%	0%	-21.8%	-29%	0.15%	16.6%
O=C(Nc1ccc(C(=O)O)cc1)Nc1cccc(Cl)c1	-6.15%	2.1%	-9.55%	-14.3%	0.65%	7.4%
COc1ccc2c(c1OC(C)=O)-c1cc(OC(C)=O)cc3c1C(C2)N(C(=O)CBr)CC3 (stereo not given)	62%	54.2%	70.2% (active)	36%	20.5%	59.4%
NNc1nc(N2CCCCC2)c2[nH]cnc2n1	1.1%	-7.65%	-5.6%	0.1%	11.8%	4.95%
COc1cc(/C=C/C(=O)c2c(=O)o[nH][n+]2-c2ccccc2)ccc1[O-]	-3.75%	-7.1%	16.1%	20.9%	-1.85%	-18.1%
O=c1cc(CBr)c2ccc(O)cc2o1	-34.1%	2.55%	-23.8%	8.3%	-18.2%	-44.5%
COC(=O)C(=O)C1(c2ccccc2)C(=O)C(c2ccccc2)=CC1O (stereo not given)	15.3%	10.5%	10.1%	0.7%	8.4%	18.6%
O=C1CC(c2ccccc2)n2c(nc3ccccc32)N1 (stereo not given)	5%	1.85%	-18.1%	-14.1%	-15.4%	-64.2%
COC1/C=C/OC2(C)Oc3c(C)c(O)c4c(O)c(c(C5SCCS5)c(O)c4c3C2=O)NC(=O)C(C)=C/C=C\C(C)C(O)C(C)C2OC(C)(C)OC(C1C)C2C (stereo not given)	2.15%	33%	22.8%	15.6%	14.4%	38%
Cn1c(=S)[nH]c2c(Cl)cc(Cl)cc2c1=O	-40.4%	-30.6%	-7.1%	-13.9%	-27.7%	-51.9%
C[C@H](CCC1=NCCN1)[C@H]1CC[C@H]2[C@@H]3CC[C@@H]4C[C@H](O)CC[C@]4(C)[C@H]3CC[C@]12C	91.6% (active)	92.8% (active)	91.2% (active)	91.6% (active)	91.1% (active)	91% (active)
